# sEH inh: blocks human soluble epoxide hydrolase activity | P34913 | 0.34% of 91,000 active | inhibition, % at 2 µM | recombinant human sEH enzymatic activity assay; in the data active = inhibition above about 80%
# Plk1 PBD FP: inhibitors of human Plk1 polo box domain binding. Plk1 PBD phosphopeptide binding, fluorescence polarization. inhibition, %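 (tested at about 20 µM)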. P53350. 0.13% of 97,000 active; in the data active = inhibition above about 34%, passing the limit was not always enough
# Target sequence (P53350 whole entry, looked up, the tested form may be a part): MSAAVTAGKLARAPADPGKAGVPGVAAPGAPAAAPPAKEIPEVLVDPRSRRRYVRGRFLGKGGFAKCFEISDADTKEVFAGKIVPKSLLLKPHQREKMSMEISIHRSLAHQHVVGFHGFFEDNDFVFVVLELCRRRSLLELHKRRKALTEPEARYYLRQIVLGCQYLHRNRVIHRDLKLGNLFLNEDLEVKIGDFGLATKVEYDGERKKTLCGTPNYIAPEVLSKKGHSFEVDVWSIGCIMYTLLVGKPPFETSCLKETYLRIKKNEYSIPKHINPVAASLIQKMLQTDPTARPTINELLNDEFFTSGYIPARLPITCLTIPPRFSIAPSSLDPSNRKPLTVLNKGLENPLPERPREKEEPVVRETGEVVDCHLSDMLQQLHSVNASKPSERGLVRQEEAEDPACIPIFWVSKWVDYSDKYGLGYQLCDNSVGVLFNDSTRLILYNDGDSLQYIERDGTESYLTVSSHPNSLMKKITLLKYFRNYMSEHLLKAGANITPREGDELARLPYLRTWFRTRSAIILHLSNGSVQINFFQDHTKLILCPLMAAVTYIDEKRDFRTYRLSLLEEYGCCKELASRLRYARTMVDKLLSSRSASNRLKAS
# sEH activator: soluble epoxide hydrolase (human) activation | P34913 | purified human sEH enzymatic activity, activator screen | activation, % at 2 µM | 0.04% of 91,000 active | AID 717; in the data active = activation above about 37%
# PTK2B oligo ant: antagonists of human Pyk2 oligomerization | Q14289 | Q293 cells, Pyk2 FERM NanoBiT luminescence; stronger effect = lower value | z-score (the deposit names both 25 µM and 10 µM) | 0.83% of 99,000 active;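 active = Z-score of -3 or lower, scaled per plate to the spread of control and sample wells; inactive = z-score above -3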;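 also: negative z-score means lost luminescence so less FERM oligomerization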
# PLK1 kinase inh: blocks human PLK1 kinase activity; P53350; recombinant PLK1 kinase, TR-FRET peptide phosphorylation; inhibition, % at 10 µM; 0.53% of 97,000 active;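 active = inhibition of 50% or more in the single-concentration screen; inactive = inhibition below 50%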;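 also: 0% = DMSO max control and 100% = H-89 dihydrochloride min control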
# The depositor's hits bear a star; . = no result given. This is a sample that favours compounds with a hit; in the whole collection about 1.6% have one here.
SMILES,sEH inh,Plk1 PBD FP,sEH activator,PTK2B oligo ant,PLK1 kinase inh
CCN(CC)S(=O)(=O)c1ccc2c(c1)nc(SCC(=O)NC1CC1)n2-c1ccccc1OC,20,9,-21,-3.3*,-3
COc1ccc(C(=O)Cn2c3ccccc3n3nc(CCC(=O)O)c(=O)nc23)cc1OC,-4,-19,0,1.6,0
O=C1C(=O)N(CCO)C(c2ccccc2)/C1=C(\O)c1ccccc1 (stereo unspecified),.,-8,.,.,55*
COc1ccccc1N1CCN(C(=O)Cn2c(=O)[nH]c3ccsc3c2=O)CC1,-3,-11,1,-0.16,1
CS(=O)(=O)N1CCC(C(=O)N2CCc3ccccc3C2)CC1,-39,43,39*,1.1,-9
Cc1cc2cc(CNS(=O)(=O)c3ccc4ccccc4c3)ccc2n1C,19,17,-17,.,-11
COc1ccc(OC)c(C(c2nnnn2C2CCCC2)N2CCN(c3ccccc3F)CC2)c1 (stereo unspecified),1,-23,-4,-3.8*,-12
Cc1ccc(C)c(Nc2c([N+](=O)[O-])cc(C(=O)N3CC(=O)Nc4ccccc43)cc2[N+](=O)[O-])c1,4,-29,-2,-3*,21
CCOC(=O)c1c(C=O)c(C)n(Cc2ccccc2)c1C,-6,13,4,-1.9,-10
COc1ccccc1S(=O)Cc1ccc(C(=O)NCCc2ccc(Cl)cc2)o1 (stereo unspecified),.,-21,.,.,60*
O=c1c(Cc2ccc(F)cc2)c(O)ccn1Cc1cccc(Cl)c1,2,-39,0,-1.1,-9
CCC(C)(C)n1nnnc1C(c1ccncc1)N1CCC(Cc2ccccc2)CC1 (stereo unspecified),6,11,-4,-3.1*,-4
O=C(NCC1CCCC(CNC(=O)N2CCc3ccccc32)C1)N1CCc2ccccc21 (stereo unspecified),92*,-18,-92,-0.6,-9
CCCc1nc(SCC(=O)Nc2nnc(CC)s2)c2c(C)c(C)sc2n1,2,-4,0,-3.7*,-2
O=C(NC1CCCC1)c1sc(=S)n2c1[nH]c(=O)c1ccccc12,-7,12,4,-3.1*,-1
COc1ccc(CCNC(=O)C2CCN(Cc3nc(-c4ccccc4C)oc3C)CC2)cc1OC,36,11,-36,0.39,-10
N#Cc1cc2c(nc1SCC(=O)Nc1sc3c(c1C#N)CCC3)CCC2,.,9,.,-0.99,-2
COC(=O)C1=CNC=C(C(=O)OC)C1c1ccc(Cl)cc1,-1,5,0,-3.8*,-15
CCc1nnc(NC(=O)CSc2nc3c(cc2C#N)CCC3)s1,-5,12,0,-0.99,-15
Cc1sc2nc3c(C(=O)N4CCN(c5ccccn5)CC4)cccn3c(=O)c2c1C,-2,17,5,.,-23
O=C(Nc1ccc2oc(-c3ccccc3F)nc2c1)c1ccc2c(c1)OCCO2,29,-16,-31,-3.1*,-1
CCOC(=O)C1=C(c2ccccc2)NC(=S)NC1c1cc([N+](=O)[O-])ccc1OC (stereo unspecified),0,15,0,-4*,-11
O=C(c1ccccc1)c1cn[nH]c1-c1ccccc1O,-6,-20,3,0.49,-7
Cc1oc(-c2ccccc2F)nc1CN1CCC(C(=O)NC2CCCCCCC2)CC1,91*,39,-91,0.24,-4
CCSc1nnc(NC(=O)CSc2nc3c(cc2C#N)CCCC3)s1,-8,0,5,-3.2*,-18
SMILES,sEH inh,Plk1 PBD FP,sEH activator,PTK2B oligo ant,PLK1 kinase inh
O=C(CSc1nnc(NCc2ccccc2)s1)c1ccco1,7,9,-7,0.64,2
N#Cc1cccc(NC(=O)Cn2c3[n+](c4ccc(C(F)(F)F)cc42)CCCCC3)c1,.,.,.,0.79,.
O=C(COc1ccc2ccccc2c1)Nc1cccc2cccnc12,-4,9,7,0.82,-8
COc1ccc(OC)c(/C=N/NC(=O)c2csc3ccccc23)c1,84*,-29,-84,-1.1,-13
O=C(N/N=C/c1cccnc1)C(O)(c1ccccc1)c1ccccc1,7,-20,-4,-0.64,-7
CCN1C/C(=C\c2cccc(C)c2)c2nc3ccccc3c(C(=O)O)c2C1,-6,43,9,.,-3
CCOC(=O)c1c(NC(=O)CSc2nnc(CNc3ccc(Cl)cc3)o2)sc(C)c1C,5,-6,-2,-0.36,-10
CC(=O)N1CCN(c2ccc(NC(=O)COc3ccc(Cl)cc3Cl)cc2)CC1,90*,4,-90,-0.19,-5
O=c1c([N+](=O)[O-])c(N2CCCCC2)c2ccccc2n1-c1ccccc1,2,17,-5,-0.82,-8
CCc1nnc(NC(=O)CSc2nnc(-c3ccccc3O)n2-c2ccc(C)cc2C)s1,1,4,-4,-3.8*,-2
O=C(Nc1cccc(C(F)(F)F)c1)N(Cc1ccc(Cl)cc1)CC(O)C(F)(F)F (stereo unspecified),-11,3,9,-0.06,-11
O=C(COc1c(F)c(F)c(C(F)(F)F)c(F)c1F)Nc1ccc(N2CCOCC2)c(Cl)c1,83*,-9,-83,-0.5,-14
c1ccc(Cn2c(-c3ccco3)nc3nc4ccccc4nc32)cc1,-40,2,38*,0.28,-10
Fc1ccc(Nc2nc(Oc3ccccc3F)nc(N3CCCC3)n2)cc1,-2,-22,3,-1.4,3
CCOc1ccc(-n2c(Cc3cc(=O)[nH]c(=O)[nH]3)nnc2SC(C)C)cc1,-2,-6,1,-0.08,-8
CCOc1cccc(C(=O)Nc2cccc(-c3nnc(-c4ccccc4)o3)c2)c1,31,2,-30,-3.6*,-6
Nc1nc2n(n1)C(c1cccs1)CC(c1ccc(Br)cc1)N2 (stereo unspecified),3,12,-4,-3.2*,-3
Cc1ccc(N(CC(=O)NCc2ccc3c(c2)OCO3)S(=O)(=O)c2c(C)noc2C)cc1,2,-17,-2,.,-15
CCCSc1nnc(-c2c[nH]c3ccccc23)n1C,.,4,.,.,64*
Cc1ccccc1CN1CCN(CC(=O)NCc2ccc3c(c2)OCO3)C1=O,-11,16,9,0.27,-9
Fc1ccc(C(CCCn2nnc(-c3cccnc3)n2)c2ccc(F)cc2)cc1,5,2,-1,-3.7*,2
Cc1ccc(NC(=O)Cc2ncc(C(F)(F)F)cc2Cl)cc1Cl,47,16,-46,-0.08,-6
COc1cccc(C(c2nnnn2CCc2ccccc2)N2CCN(c3ccccc3)CC2)c1OC (stereo unspecified),0,15,0,-3.3*,-2
CCCCC(CC)CNC(=O)C1C2C=CC(C2)C1C(=O)O (stereo unspecified),-2,-15,4,0.02,-38
O=c1c([N+](=O)[O-])c(NC2CCCCC2)c2ccccc2n1-c1ccccc1,-5,-10,5,-3.7*,-16
SMILES,sEH inh,Plk1 PBD FP,sEH activator,PTK2B oligo ant,PLK1 kinase inh
CC(Sc1nnc(C2CCCCC2)n1N)C(=O)NCc1ccc2c(c1)OCO2 (stereo unspecified),5,-22,-5,0.51,-14
Cc1ccc(NC(=S)NC(NC(=O)c2ccccc2C)C(Cl)(Cl)Cl)c(C)c1 (stereo unspecified),-27,25,24,-1.5,-5
Cc1ccn2c(C(=O)N/N=C\c3ccccc3[N+](=O)[O-])c(C)nc2c1,.,-36,.,-0.73,-8
O=C(Nc1nnc(C2CC2)s1)c1cc(-c2ccccc2)nn1-c1ccccc1,.,.,.,-3.2*,.
COCCNC(=O)CS(=O)Cc1nc(-c2ccc(Cl)cc2)oc1C (stereo unspecified),5,-21,-6,.,-10
O=C(Nc1cccc(O)c1)c1cnn2cccnc12,-6,-6,7,1.4,57*

# Compound activity from PubChem BioAssay.
